# In ChEMBL document CHEMBL2218924, “A broad activity screen in support of a chemogenomic map for kinase signalling research and drug discovery” (Biochem J, 2013):
# Tests used:
# [1] = target: T1, Ephrin type-A receptor 3 (Homo sapiens) (UniProt P29320); details: at 10 µM
# T1 sequence (whole entry): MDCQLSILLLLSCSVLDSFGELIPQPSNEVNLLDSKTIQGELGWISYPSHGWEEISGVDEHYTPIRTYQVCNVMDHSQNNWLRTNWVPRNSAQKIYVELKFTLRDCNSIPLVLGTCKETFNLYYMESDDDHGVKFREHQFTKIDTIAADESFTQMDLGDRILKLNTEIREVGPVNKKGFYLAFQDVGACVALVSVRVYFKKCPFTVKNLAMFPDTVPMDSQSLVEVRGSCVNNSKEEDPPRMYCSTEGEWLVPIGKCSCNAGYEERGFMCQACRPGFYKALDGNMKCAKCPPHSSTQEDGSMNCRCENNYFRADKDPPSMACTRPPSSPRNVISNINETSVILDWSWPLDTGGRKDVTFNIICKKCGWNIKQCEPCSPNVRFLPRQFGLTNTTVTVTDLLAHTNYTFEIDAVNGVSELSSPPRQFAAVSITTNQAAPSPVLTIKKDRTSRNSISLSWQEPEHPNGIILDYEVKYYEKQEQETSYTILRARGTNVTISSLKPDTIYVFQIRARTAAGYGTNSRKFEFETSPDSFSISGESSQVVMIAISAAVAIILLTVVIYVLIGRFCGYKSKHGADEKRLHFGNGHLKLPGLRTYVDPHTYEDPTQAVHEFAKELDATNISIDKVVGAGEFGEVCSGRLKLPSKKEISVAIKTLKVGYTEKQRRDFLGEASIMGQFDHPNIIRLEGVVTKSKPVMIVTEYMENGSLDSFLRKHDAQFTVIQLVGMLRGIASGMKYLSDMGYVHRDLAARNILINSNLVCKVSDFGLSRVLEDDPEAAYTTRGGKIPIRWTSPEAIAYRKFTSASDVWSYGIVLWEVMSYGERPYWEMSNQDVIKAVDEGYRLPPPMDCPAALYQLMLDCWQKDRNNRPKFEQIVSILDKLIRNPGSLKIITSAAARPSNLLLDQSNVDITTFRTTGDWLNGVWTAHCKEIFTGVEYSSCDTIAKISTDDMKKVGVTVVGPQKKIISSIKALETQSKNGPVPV
# [2] = target: Ephrin type-A receptor 4 (Homo sapiens) (UniProt P54764); details: at 1 µM
# [3] = target: Ephrin type-A receptor 4 (Homo sapiens) (UniProt P54764); details: at 10 µM
# [4] = target: Ephrin type-A receptor 5 (Homo sapiens) (UniProt P54756); details: at 1 µM
# [5] = target: Ephrin type-A receptor 5 (Homo sapiens) (UniProt P54756); details: at 10 µM
# [6] = target: Ephrin type-A receptor 7 (Homo sapiens) (UniProt Q15375); details: at 1 µM
# [7] = target: Ephrin type-A receptor 7 (Homo sapiens) (UniProt Q15375); details: at 10 µM
# [8] = target: T2, Ephrin type-A receptor 8 (Homo sapiens) (UniProt P29322); details: at 1 µM
# T2 sequence (whole entry): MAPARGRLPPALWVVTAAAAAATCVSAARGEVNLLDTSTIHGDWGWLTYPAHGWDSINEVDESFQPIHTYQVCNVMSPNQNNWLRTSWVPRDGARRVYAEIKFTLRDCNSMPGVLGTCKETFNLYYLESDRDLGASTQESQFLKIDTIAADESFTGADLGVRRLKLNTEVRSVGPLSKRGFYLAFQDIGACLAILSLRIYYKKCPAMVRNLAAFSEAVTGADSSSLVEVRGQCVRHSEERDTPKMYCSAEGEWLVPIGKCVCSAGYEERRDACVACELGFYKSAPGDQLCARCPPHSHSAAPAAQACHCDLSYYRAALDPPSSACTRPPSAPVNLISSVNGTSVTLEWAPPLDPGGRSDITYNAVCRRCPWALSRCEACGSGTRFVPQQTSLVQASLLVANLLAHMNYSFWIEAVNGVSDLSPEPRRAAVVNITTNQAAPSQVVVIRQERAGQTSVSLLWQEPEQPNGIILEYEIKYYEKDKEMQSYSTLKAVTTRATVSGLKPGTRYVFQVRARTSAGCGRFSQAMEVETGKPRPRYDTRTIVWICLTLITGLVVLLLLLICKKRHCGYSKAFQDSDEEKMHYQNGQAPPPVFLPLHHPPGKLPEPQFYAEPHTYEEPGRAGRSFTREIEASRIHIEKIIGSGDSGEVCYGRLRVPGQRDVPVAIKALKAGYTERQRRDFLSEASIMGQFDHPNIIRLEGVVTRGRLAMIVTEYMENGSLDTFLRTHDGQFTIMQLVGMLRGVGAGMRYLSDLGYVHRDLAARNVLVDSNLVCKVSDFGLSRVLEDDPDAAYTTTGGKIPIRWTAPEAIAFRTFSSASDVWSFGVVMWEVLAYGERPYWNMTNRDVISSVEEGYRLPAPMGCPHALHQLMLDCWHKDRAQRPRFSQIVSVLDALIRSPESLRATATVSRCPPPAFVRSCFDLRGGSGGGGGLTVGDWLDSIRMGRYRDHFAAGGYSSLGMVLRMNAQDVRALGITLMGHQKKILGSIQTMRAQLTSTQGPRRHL
# [9] = target: T2, Ephrin type-A receptor 8 (Homo sapiens); details: at 10 µM
# [10] = target: T3, Ephrin type-B receptor 1 (Homo sapiens) (UniProt P54762); details: at 1 µM
# T3 sequence (whole entry): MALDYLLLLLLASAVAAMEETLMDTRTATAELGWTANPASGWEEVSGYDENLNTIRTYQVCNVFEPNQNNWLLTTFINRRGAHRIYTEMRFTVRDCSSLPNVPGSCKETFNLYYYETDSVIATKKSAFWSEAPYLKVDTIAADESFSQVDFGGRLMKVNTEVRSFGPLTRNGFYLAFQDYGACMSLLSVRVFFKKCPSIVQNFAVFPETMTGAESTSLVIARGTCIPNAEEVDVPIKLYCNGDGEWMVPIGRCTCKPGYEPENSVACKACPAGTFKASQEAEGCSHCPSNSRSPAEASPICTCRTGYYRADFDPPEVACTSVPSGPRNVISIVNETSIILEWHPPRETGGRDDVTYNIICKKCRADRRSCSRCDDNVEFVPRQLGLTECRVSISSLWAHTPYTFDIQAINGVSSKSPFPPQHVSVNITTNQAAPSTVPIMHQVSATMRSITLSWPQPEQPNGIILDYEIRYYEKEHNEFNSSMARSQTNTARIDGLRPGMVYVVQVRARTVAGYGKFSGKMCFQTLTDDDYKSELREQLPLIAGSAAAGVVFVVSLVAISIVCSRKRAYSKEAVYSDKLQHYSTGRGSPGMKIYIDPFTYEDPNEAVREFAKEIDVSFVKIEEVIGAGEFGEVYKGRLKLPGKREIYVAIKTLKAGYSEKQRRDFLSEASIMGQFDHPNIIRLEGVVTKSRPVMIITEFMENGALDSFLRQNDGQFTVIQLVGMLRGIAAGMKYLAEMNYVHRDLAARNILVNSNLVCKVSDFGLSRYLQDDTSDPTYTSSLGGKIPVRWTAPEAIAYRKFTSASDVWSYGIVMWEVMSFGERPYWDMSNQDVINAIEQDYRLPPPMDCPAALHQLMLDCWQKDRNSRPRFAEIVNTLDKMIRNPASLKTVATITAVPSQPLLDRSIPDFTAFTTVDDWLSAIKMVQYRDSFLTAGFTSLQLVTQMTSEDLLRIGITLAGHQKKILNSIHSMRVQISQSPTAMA
# Ephrin type-A receptor 7 (Homo sapiens), sequence (Q15375 28-998 limits assumed): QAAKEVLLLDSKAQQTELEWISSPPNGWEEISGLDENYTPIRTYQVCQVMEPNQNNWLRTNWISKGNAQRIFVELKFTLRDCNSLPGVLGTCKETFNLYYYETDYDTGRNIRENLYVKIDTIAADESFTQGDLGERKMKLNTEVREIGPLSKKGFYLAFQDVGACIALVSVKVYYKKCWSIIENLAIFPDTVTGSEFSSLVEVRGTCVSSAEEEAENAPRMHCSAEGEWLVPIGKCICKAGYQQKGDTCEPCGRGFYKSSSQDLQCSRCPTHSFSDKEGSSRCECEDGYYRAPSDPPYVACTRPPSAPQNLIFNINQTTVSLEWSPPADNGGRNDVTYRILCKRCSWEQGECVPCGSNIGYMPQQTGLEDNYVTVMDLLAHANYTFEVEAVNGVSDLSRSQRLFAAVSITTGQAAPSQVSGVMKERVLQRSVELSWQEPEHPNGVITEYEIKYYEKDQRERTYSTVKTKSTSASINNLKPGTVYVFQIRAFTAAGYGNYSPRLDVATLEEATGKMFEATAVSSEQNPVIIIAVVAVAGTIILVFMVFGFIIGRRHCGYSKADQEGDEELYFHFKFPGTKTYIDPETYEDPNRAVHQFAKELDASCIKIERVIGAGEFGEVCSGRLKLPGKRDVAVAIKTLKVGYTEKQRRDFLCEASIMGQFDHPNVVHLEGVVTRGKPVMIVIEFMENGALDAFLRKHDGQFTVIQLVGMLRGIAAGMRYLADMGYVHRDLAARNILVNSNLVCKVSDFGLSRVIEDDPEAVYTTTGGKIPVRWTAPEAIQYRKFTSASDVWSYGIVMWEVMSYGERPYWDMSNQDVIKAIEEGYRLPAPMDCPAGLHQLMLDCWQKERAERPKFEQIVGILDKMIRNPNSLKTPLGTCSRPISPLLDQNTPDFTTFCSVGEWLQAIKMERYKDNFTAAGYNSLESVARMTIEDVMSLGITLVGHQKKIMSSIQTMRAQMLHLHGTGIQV
# Ephrin type-A receptor 4 (Homo sapiens), sequence (P54764 whole entry): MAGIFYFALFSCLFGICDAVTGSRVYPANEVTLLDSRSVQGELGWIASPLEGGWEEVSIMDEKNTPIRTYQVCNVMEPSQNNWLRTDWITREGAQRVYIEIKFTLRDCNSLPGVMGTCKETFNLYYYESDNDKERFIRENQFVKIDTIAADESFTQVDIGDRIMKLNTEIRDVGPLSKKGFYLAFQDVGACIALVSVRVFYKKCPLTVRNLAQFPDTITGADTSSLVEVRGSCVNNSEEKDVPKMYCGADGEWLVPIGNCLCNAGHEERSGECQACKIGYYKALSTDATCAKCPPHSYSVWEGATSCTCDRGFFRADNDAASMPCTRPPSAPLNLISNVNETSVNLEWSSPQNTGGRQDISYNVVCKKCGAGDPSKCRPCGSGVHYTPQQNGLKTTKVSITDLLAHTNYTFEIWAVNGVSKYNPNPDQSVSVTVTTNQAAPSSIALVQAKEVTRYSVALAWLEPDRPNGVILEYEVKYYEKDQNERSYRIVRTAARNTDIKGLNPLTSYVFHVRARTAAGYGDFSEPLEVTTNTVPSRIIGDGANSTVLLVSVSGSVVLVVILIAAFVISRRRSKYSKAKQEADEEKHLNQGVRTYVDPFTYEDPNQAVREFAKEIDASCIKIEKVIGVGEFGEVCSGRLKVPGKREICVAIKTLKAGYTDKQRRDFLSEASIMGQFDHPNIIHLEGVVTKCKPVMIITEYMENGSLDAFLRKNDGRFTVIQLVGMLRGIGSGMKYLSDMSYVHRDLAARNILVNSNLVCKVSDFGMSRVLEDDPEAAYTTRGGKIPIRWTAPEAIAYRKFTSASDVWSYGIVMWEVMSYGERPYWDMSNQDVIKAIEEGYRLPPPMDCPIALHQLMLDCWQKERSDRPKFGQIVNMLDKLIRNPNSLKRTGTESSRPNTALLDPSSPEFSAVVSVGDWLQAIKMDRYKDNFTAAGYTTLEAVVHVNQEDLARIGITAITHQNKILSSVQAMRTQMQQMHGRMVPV
# Ephrin type-A receptor 5 (Homo sapiens), sequence (P54756 whole entry): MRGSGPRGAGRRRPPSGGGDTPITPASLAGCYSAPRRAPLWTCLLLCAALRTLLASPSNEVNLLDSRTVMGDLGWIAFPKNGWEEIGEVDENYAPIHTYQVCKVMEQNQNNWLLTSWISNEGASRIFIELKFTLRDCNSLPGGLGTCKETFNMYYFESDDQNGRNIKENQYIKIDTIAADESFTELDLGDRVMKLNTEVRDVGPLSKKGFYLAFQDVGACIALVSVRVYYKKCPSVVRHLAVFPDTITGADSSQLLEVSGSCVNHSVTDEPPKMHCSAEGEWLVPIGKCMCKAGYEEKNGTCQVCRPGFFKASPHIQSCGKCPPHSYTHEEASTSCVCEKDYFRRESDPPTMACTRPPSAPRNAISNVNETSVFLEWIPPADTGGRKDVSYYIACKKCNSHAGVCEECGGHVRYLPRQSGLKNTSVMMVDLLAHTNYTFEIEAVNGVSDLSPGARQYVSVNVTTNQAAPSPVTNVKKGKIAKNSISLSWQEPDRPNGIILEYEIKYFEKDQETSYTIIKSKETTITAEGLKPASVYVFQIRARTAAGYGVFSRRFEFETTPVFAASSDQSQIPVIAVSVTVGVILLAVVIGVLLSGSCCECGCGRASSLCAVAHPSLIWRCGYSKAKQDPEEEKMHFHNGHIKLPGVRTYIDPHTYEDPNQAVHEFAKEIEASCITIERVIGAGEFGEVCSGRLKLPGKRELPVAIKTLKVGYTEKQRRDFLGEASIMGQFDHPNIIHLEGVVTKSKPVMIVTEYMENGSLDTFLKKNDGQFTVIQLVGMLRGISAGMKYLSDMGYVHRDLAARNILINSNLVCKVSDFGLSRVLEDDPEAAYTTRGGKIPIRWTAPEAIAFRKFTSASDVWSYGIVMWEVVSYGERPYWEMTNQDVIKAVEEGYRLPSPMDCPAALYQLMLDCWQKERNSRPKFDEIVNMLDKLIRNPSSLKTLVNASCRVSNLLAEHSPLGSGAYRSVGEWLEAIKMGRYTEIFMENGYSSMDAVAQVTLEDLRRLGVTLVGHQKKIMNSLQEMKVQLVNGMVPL
smiles,measurement,setting,value
O=c1[nH]c2ccccc2n1C1CCN(Cc2ccc(-c3nc4cc5[nH]cnc5cc4nc3-c3ccccc3)cc2)CC1,residual activity,[1],76%
same,residual activity,[2],112%
same,residual activity,[3],81%
same,residual activity,[4],114%
same,residual activity,[5],99%
same,residual activity,[6],97%
same,residual activity,[7],93%
same,residual activity,[8],108%
same,residual activity,[9],104%
same,residual activity,[10],93%
